High-throughput results as filed in PubChem.
Most compounds without a hit are left out; they make up all but 21% or so of the library.
CYP2C19 activ = activators of human cytochrome P450 2C19; P33261; recombinant CYP2C19, luciferin-H EGE luminescence; stronger effect = higher value; 0 = fully inhibited enzyme, 1 = untreated enzyme; activation factor at 5 µM; 96,000 tested, under 10 active;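 active = activation factor of at least 2 at 5 µM in the primary screen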;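 note: 0 = wells with 2.5 mM tranylcypromine and 1 = vehicle-only wells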
MRP-1 activ = activates MRP-1 | H69AR cells + doxorubicin, viability rescue, CellTiter-Glo | viability increase, % at 10 µM | hit rate 0.61% among 140,000 | AID 799;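 active = viability gain under doxorubicin at or above a set limit, the compound median plus 3 SD, cut at about 4.7% in these data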;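 note: MRP-1 overexpressing cells given doxorubicin 25 µM after compound pretreatment; 18-22 h compound pretreatment then 72 h with doxorubicin before readout; 0% = doxorubicin-only wells and 100% = vehicle-treated cells without doxorubicin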
CYP2C9 inhib = human CYP2C9 inhibition | CYP2C9 Supersomes, luciferin-H conversion, luminescence | inhibition, % at 5 µM | hit rate 20% among 96,000;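 active = blocking of liver enzyme CYP2C9 beyond about 50% at 5 µM, limit read from the data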
Target sequence (P11712 whole entry, looked up): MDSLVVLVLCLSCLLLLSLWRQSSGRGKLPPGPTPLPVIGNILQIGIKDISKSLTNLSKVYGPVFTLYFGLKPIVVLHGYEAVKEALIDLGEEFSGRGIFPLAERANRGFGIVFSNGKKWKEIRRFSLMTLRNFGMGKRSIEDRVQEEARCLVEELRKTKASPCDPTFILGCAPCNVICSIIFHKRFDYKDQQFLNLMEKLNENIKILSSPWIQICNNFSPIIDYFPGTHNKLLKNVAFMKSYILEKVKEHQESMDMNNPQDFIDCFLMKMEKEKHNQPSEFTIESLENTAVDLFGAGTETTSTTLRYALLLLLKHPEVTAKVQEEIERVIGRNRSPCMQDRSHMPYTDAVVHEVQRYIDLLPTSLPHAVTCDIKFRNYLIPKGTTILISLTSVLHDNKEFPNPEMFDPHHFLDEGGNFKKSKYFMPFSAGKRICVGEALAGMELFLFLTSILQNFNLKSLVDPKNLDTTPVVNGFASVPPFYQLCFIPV
MRP resist rev = compounds reversing MRP-mediated drug resistance. H69AR cells + 2 uM doxorubicin, CellTiter-Glo, 72 h. differential viability (reversal), % at 10 µM. hit rate 0.04% among 85,000. AID 602;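 active = viability drop by adding the cancer drug above about 55%, with treated viability meeting a 40% cutoff, limit read from the data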;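 note: viability without doxorubicin minus viability with 2 µM doxorubicin for each compound; larger differential means the compound sensitizes cells more to doxorubicin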
CYP2C19 inh = inhibitors of human CYP2C19; P33261; CYP2C19 Supersomes, luciferin-H EGE luminescence, 30 min; inhibition, % at 5 µM; hit rate 21% among 96,000;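 active = CYP2C19 inhibition above a set limit at 5 µM in the primary screen, cut at about 50% in these data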;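 note: plate controls were negative control wells for no effect and 2.5 mM tranylcypromine positive control for full effect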
CYP2C9 act = activators of human CYP2C9; recombinant CYP2C9, luciferin-H conversion, luminescence; stronger effect = higher value; factor 1 = untreated enzyme, 0 = blocked; activation factor at 5 µM; P11712; hit rate 1.4% among 96,000;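 active = activation factor of 2 or more for CYP2C9 at a 5 µM dose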;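 note: 0 = sulfaphenazole-blocked wells and 1 = vehicle-only wells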
* = called active by the depositor; x = not tested or not shown.

SMILES	CYP2C19 activ	MRP-1 activ	CYP2C9 inhib	MRP resist rev	CYP2C19 inh	CYP2C9 act
CCN1CCN(C(=O)C2CCN(S(=O)(=O)c3cccc4cccnc34)CC2)CC1	1.2	-3	-72	12	-15	1.7
COc1ccccc1NC(=O)c1ccc(N)cc1	0.8	0	-313	6	15	4.1*
Cc1c(C(c2ccc([N+](=O)[O-])cc2)c2c(C)n(C)n(-c3ccccc3)c2=O)c(=O)n(-c2ccccc2)n1C	1	-3	-18	x	-4	1.2
COc1ccc(NC(=O)Cc2c(SC)c3ccccc3n2Cc2ccccc2)cc1	x	-6	x	x	x	x
N=C(N)SCc1ccc(Cl)cc1Cl	x	5.2*	x	x	x	x
Cc1ccc2cc(CN(CCN3CCOCC3)Cc3nnnn3Cc3ccco3)c(=O)[nH]c2c1C	0.6	-2	69*	0	38	0.3
CCn1cc(C(=O)NCCCN2CCC(C)CC2)c2cc(OC)c(OC)cc2c1=O	1	-1	1	9	-2	1
CCC(=O)N1CCN(c2ccccc2NC(=O)COc2cc(C)ccc2C(C)C)CC1	0.1	-5	96*	-6	93*	0
Cc1onc(-c2ccccc2Cl)c1C(=O)NCc1nc(-c2ccccc2)no1	0.3	0	41	11	67*	0.6
Cn1c(Br)nc2c1c(=O)n(CC(O)COc1ccccc1)c(=O)n2C (centres undefined)	0.1	0	11	15	86*	0.9
CCCOc1ccc(CNC(=S)NCc2ccc(OC(C)C)cc2)cc1	x	0	x	x	x	x
CCCCCCn1c(SCC(C)C)nc2c1c(=O)[nH]c(=O)n2C	0.6	-3	57*	-9	35	0.4
O=C(O)C1CSC(c2ccccc2Cl)N1C(=O)c1ccc(Cl)cc1 (centres undefined)	x	-2	x	x	x	x
COc1ccccc1NC(=S)Nc1ccccn1	x	-1	x	x	x	x
O=C(N/N=C/c1ccco1)c1ccccc1OCc1ccc(Br)cc1	x	0	x	x	x	x
Cc1ccc2[nH]c(=O)c(CN(Cc3cccnc3)C(=O)c3ccncc3)cc2c1	0.1	-3	80*	-37	91*	0.2
CCOc1ccc(C(=O)CN2CCN(S(=O)(=O)c3ccc(F)cc3)CC2)cc1	0.6	-1	20	-9	41	0.8
Cn1nnc(NCc2cc(Br)ccc2OCc2cccs2)n1	0.6	-1	44	6	37	0.6
COCCN(Cc1cc2cc(C)cc(C)c2nc1Cl)C(=O)Nc1ccccc1	0.6	-1	67*	x	39	0.3
Nc1c(C(=O)c2ccccc2)oc2ccccc12	0.1	-1	34	0	85*	0.7
CSCC[C@H](NC(=O)NCc1ccc(F)cc1)C(=O)O	1	-1	4	9	0	1
CCC(=O)Nc1ccnc(-c2cccnc2)n1	0.4	0	22	x	65*	0.8
N#CC(/C(=N/S(=O)(=O)c1cccs1)c1ccccc1)c1nc2ccccc2[nH]1 (centres undefined)	0.8	-2	95*	x	17	0.1
C#CCNc1nc(C)nc2c1nnn2Cc1ccccc1F	0.5	-1	4	-1	52*	1
COc1ccc(NC(=O)Cn2c(=O)sc3ccccc32)c(OC)c1	0.1	-3	50	3	90*	0.5
SMILES	CYP2C19 activ	MRP-1 activ	CYP2C9 inhib	MRP resist rev	CYP2C19 inh	CYP2C9 act
CC(C)CC(c1nnnn1CCc1ccccc1)N1CCN(C(=O)c2ccco2)CC1 (centres undefined)	0.2	-2	98*	18	80*	0
COC(=O)C1=C(C)NC(C)=C(C(=O)OC)C1C(=O)OCC(=O)N1c2ccccc2CC1C (centres undefined)	0.1	-1	93*	6	86*	0.1
O=C1CCC(=O)N1CN(C(=O)c1ccco1)c1ccccc1	1	0	1	4	2	1
COc1cccc(C2CC(c3cccc(C)c3)n3ncnc3N2)c1 (centres undefined)	0.3	0	67*	2	74*	0.3
O=C(CCn1nc(-c2ccccc2)c2ccccc2c1=O)NCC1CCCO1 (centres undefined)	0.4	-2	54*	19	56*	0.5
Cc1onc(-c2ccccc2Cl)c1C(=O)Nc1ccc(S(=O)(=O)N2CCCC2)cc1	0.7	0	75*	-2	30	0.3
COc1ccc2c(c1)-c1nc(NC(=O)c3ccco3)sc1CC2	x	0	x	-33	x	x
CC1(C)Cc2c(C#N)c(OCC(=O)c3ccc(Cl)cc3)nc(-c3ccco3)c2CO1	0.4	0	18	-6	59*	0.8
c1csc(Cc2nc3ccccc3[nH]2)c1	0.6	0	-16	x	37	1.2
Cc1ccc2c(c1)-c1c(ssc1=S)C(C)(C)N2C(=O)CSc1nncn1C	0.2	-3	43	-1	76*	0.6
Cc1csc(SCC(=O)c2c(N)n(C)c(=O)n(C)c2=O)n1	0.9	-2	4	12	9	1
CCC(CC)C(=O)c1c[nH]c(C(=O)NCCCn2ccnc2)c1	0.3	0	92*	x	67*	0.1
C=CCc1ccc(OCCn2cccc2C=O)c(OC)c1	0.3	2	39	x	70*	0.6
CNS(=O)(=O)c1cc(OC)ccc1OC	0.9	-1	12	2	8	0.9
COc1ccc(S(=O)(=O)NCc2ccc(C(=O)N3CCc4ccccc4C3)cc2)cc1	x	-3	x	x	x	x
COc1ccc(S(=O)(=O)Nc2ccc(C)cc2)cc1OC	0	0	62*	1	97*	0.4
CC(C)C[C@H](NC(=O)Nc1ccccc1F)C(=O)O	1	0	4	33	2	1
CC(=O)N1c2c(cc(Br)cc2S(=O)(=O)NCc2ccc3c(c2)OCO3)CC1C (centres undefined)	0.1	-2	-83	1	86*	1.8
Cc1cccc(N(CC(=O)NC2CCCCC2)C(=O)CCCC(=O)Nc2ccccn2)c1	x	-2	x	-1	x	x
CC1CCN(c2ncnc3c2cnn3Cc2ccc(Cl)cc2)CC1	0.6	2	76*	21	38	0.2
C=CCOc1ccc(C2N3CC4(CC)CN2CC(CC)(C3)C4=O)cc1 (centres undefined)	1	0	-12	28	-5	1.1
COc1cccc2c1OCC/C2=N\NC(=O)COc1ccccc1C	x	0	x	x	x	x
CC1CCc2sc(C(=O)OCC(=O)NCc3ccc(F)cc3)cc2C1 (centres undefined)	x	-3	x	x	x	x
Cc1cc(C)c(C)c(OCC(=O)N2CCCCCC2)c1	0.7	-2	-39	12	30	1.4
CCCn1c(NC(=O)c2ccc(Br)cc2)nc2ccccc21	0.9	-3	4	3	8	1
SMILES	CYP2C19 activ	MRP-1 activ	CYP2C9 inhib	MRP resist rev	CYP2C19 inh	CYP2C9 act
O=C(O)c1cccc(COc2ccccc2Cl)c1	0	0	95*	x	97*	0
CCC1CCCCN1C(=S)NC1CCCCC1 (centres undefined)	x	-1	x	x	x	x
CCn1c(-c2c[nH]c3ccccc23)n[nH]c1=S	0.5	-1	54*	10	47	0.5
Cc1[nH]nc2c1C(c1ccc(-c3ccccc3C#N)o1)C(C#N)=C(N)O2 (centres undefined)	0.3	-2	93*	0	68*	0.1
Cc1cc(NC(=O)/C=C/c2ccc(Cl)cc2)no1	x	-2	x	x	x	x
CCCNS(=O)(=O)c1ccc(CCC(=O)N2CCN(c3ccc(F)cc3)CC2)cc1	x	-3	x	x	x	x
CCCN1C/C(=C/c2cccc([N+](=O)[O-])c2)C(=O)/C(=C/c2cccc([N+](=O)[O-])c2)C1	0.4	-5	44	x	61*	0.6
CC(C)CNC(=O)CN(C1CCCCC1)S(=O)(=O)c1ccccc1	0.4	-2	92*	5	58*	0.1
